# In PubChem BioAssay (NCATS):
# Records with an inconclusive call do not appear. A call without a number means that no potency is given here. Active and inactive are the calls of the source. Unless noted, calls come from the whole dose curve; as a rule, active = well fitted curve in the direction sought with a large enough effect; inconclusive = small, poorly fitted or top-dose-only effect, or another doubt; inactive = no such curve, though single readings can be large; an effect the other way counts as inactive or inconclusive.
# What was measured:
# [1] = qHTS to identify inhibitors of the type 1 interferon - major histocompatibility complex class I in skeletal muscle: primary screen against the NCATS LOPAC collection (AID 1347405);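 note: lytic HiBiT luminescence reporting HLA-B protein level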
# Procedure, shortened: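 First, engineered myoblasts carrying HLA-B-HiBiT were seeded in medium lacking dexamethasone with 4 ng/ml IFN-beta. After 1 hr, compounds were pinned in (top 46 uM final, 7 points). After 24 hrs at 37 C, luminescence was measured following 10 min lysis.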
# [2] = qHTS to identify inhibitors of the type 1 interferon - major histocompatibility complex class I in skeletal muscle: primary screen against the NCATS Pharmaceutical Collection (AID 1347407);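 note: luminescence of HiBiT knocked into endogenous HLA-B as interferon-induced MHC class I level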; note: potency is the fitted concentration of half-maximal effect
# Procedure, shortened: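 Immortalized human myoblasts (C25cl48) with HiBiT knocked into endogenous HLA-B*08:01 were stimulated with 4 ng/ml IFN-beta and treated with compounds (8-point, 1:5, top 46 uM final) for 24 h at 37 C; HiBiT lytic luminescence read.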
# [3] = qHTS for inhibitors of adenylyl cyclases using a fission yeast platform: a pilot screen against the NCATS LOPAC library (AID 1347410)
# Procedure, shortened: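 S. pombe CHP2027 (AC9-GNAS-PDE4D2) carrying a PKA-repressed fbp1-GFP reporter was exposed to LOPAC compounds (final up to 57 µM) for 18 h at 30C in the dark, in EMM with histidine, lysine and uracil; GFP gain-of-signal read by laser scanning cytometry.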
# [4] = qHTS to identify inhibitors of the type 1 interferon - major histocompatibility complex class I in skeletal muscle: primary screen against the NCATS Mechanism Interrogation Plate v5.0 (MIPE) Libary (AID 1347411); note: nearly all actives have a fitted effect of over 65% in size; note: potency is the fitted concentration of half-maximal effect
# Procedure, shortened: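 Seed engineered human myoblasts (HLA-B HiBit) in medium without dexamethasone containing 4 ng/ml IFN-beta; after 1 hr add compound titrations (top 46 uM final). Incubate 24 hrs at 37 C, lyse 10 min with HiBiT reagent, read luminescence.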
# [5] = Validation qHTS assay for inhibitors of Activation Induced Cytidine Deaminase (AID): UDG Counterscreen signal (AID 1347427)
# Procedure, shortened: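 Fluorescence at 560 nm excitation, 665 nm emission reports UDG signal after 250 mM NaOH (2x) addition and 30 min. Enzymes (AID 1 uM, UDG 2 U/mL, at 4/3x) preincubated 10 min with compound, then 4 h with 4x 250 nM DJC20/DJC23 substrate at room temperature.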
# [6] = molecular target: Single-stranded DNA cytosine deaminase (Homo sapiens) (UniProt Q9GZX7); assay: Validation qHTS assay for inhibitors of Activation Induced Cytidine Deaminase (AID): AID signal (AID 1347429)
# Procedure, shortened: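 Steps: dispense AID with UDG; pin-transfer compound up to 114 uM final; add DJC20/DJC23 substrate and hold 4 hr at room temperature; add NaOH, hold 30 min; read FRET signal (540/590 nm).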
# [7] = Primary qHTS for inhibitors of La Crosse Virus (LACV) - induced cell death in SH-SY5Y cells (AID 1508616);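 note: top concentration of the series differs between compounds; higher means more rescue of cells from virus-induced death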
# Procedure, shortened: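 SH-SY5Y, 6000 cells/well; cpd via pin tool in DMSO; LACV 0.01 MOI; 6 d 37C 5% CO2; ATPLite, 5 min RT; luminescence normalized to ±virus DMSO controls.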
# [8] = molecular target: Calcium and integrin-binding protein 1 (Homo sapiens) (UniProt Q99828); assay: Validation qHTS for Identification of Calcium Integrin Binding protein 1 (CIB1) Competitor (AID 1508618)
# Procedure, shortened: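 CIB1-GST (1 uM final) incubated 15 min at room temperature with compounds (up to 114 uM), then FITC-labelled alphaIIb peptide (100 nM) added. FP read (Ex 480/Em 540) after 15 min, pH 7.4 buffer containing 5 mM CaCl2.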
# [9] = molecular target: Protein phosphatase 1D (Homo sapiens) (UniProt O15297); assay: RapidFire Mass Spectrometry qHTS Assay for Modulators of WT P53-Induced Phosphatase 1 (WIP1) (AID 1347424); note: series mostly up to about 63 µM
# Procedure, shortened: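 RapidFire MS readout of dephosphorylated VEPPL-S-QETFS product, with 1 uM isotope-labelled peptide standard. Reaction: 10 nM WIP1, 2 uM phosphopeptide substrate, 5 min, room temperature, after 1 h compound preincubation; stopped with 0.5% formic acid.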
# [10] = molecular target: Protein phosphatase 1D (Homo sapiens) (UniProt O15297); assay: Rhodamine-PBP qHTS Assay for Modulators of WT P53-Induced Phosphatase 1 (WIP1) (AID 1347425)
# Procedure, shortened: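 The read-out is the change in Rhodamine-PBP fluorescence (f1 - f0, ex 525/em 598 nm) as Pi is released, read each minute for 11 min. Final reaction: 5 nM WIP1, 10 uM phosphopeptide VEPPL-pS-QETFS, 10 uM Rh-PBP, 50 mM Tris-HCl pH 7.5, 30 mM MgCl2. Compound was preincubated with enzyme for 1 hour at room temperature.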
# [11] = Primary qHTS for inhibitors of SARS-S pseudo-typed particle cell entry (AID 1479145; calls by dose curve; note: nearly all actives have a fitted effect of over 45% in size; note: potency is the fitted concentration of half-maximal effect)
# [12] = Primary qHTS for Huh7 cytotoxicity: counterscreen for inhibitors of MERS-S pseudotyped particle cell entry (AID 1479147; calls by dose curve; note: potency is the fitted concentration of half-maximal effect)
# [13] = Primary qHTS for inhibitors of MERS-S pseudo-typed particle cell entry (AID 1479149; calls by dose curve; note: nearly all actives have a fitted effect of over 60% in size)
# [14] = Primary qHTS for Vero E6 cytotoxicity: counterscreen for inhibitors of SARS-S pseudo-typed particle cell entry (AID 1479150; calls by dose curve; note: potency is the fitted concentration of half-maximal effect)
# [15] = Viability qHTS for inhibitors of the SERCaMP assay screened against the NCATS CANVASS Library (AID 1347400); note: series mostly up to about 92 µM; nearly all actives have a fitted effect of over 70% in size
# Procedure, shortened: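 Seed SH-SY5Y-GLuc SERCaMP MJH297 cells at 1000 per well, incubate 4 h, add compounds across an 11-point range, incubate 48 h at 37C, then add CellTiter-Glo and read luminescence.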
# [16] = Redox Reaction Profiling qHTS: Assay Interference Panel against the NCATS CANVASS Library (AID 1347401)
# Procedure, shortened: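 Fluorescence read-out (525 nm excitation, 598 nm emission) at time zero and after 15 min in the dark tracked resorufin formation. Mix: 5 uM resazurin, 200 uM DTT, HEPES pH 7.3 buffer with NaCl.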
# [17] = qHTS for inhibitors of Rabies Virus screened against the NCATS CANVASS Library (AID 1347402; calls by dose curve; note: series mostly up to about 46 µM)
# Chain of Single-stranded DNA cytosine deaminase (Homo sapiens) (Q9GZX7 whole entry, looked up): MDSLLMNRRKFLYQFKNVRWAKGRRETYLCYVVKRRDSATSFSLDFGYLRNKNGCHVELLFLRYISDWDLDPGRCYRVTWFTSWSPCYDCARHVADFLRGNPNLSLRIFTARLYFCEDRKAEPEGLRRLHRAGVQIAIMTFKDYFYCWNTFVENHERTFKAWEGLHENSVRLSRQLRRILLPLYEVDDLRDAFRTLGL
# Chain of Protein phosphatase 1D (Homo sapiens) (O15297 whole entry, looked up): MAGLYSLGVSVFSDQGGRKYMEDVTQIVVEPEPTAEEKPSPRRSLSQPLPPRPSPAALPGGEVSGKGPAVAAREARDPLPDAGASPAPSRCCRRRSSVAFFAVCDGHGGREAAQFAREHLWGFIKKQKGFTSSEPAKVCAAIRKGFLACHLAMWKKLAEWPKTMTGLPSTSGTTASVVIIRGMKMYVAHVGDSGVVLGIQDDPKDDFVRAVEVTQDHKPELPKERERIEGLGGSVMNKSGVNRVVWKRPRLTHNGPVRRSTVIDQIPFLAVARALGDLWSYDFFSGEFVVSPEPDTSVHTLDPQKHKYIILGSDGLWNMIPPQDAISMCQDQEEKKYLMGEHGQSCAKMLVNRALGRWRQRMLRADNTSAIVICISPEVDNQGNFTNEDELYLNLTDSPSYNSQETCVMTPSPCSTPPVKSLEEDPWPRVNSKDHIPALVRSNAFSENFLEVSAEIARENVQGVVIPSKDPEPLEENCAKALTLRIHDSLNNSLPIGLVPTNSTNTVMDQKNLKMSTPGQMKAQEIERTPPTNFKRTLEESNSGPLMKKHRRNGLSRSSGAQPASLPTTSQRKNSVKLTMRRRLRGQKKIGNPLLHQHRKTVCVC
# Chain of Calcium and integrin-binding protein 1 (Homo sapiens) (Q99828 whole entry, looked up): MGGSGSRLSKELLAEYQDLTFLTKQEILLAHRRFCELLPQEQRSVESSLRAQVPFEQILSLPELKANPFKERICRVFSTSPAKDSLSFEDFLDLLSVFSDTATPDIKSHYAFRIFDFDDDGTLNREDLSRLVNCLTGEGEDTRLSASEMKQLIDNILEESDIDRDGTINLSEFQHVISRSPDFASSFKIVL
smiles,measurement,setting,value
O=C(O)c1nn(Cc2ccc(Cl)cc2Cl)c2ccccc12,outcome,[1],inactive
same,Potency,[2],inactive
same,outcome,[3],inactive
same,Potency,[4],inactive
same,outcome,[5],inactive
same,outcome,[6],inactive
same,outcome,[7],inactive
same,outcome,[8],inactive
O=c1[nH]c2cc(Cl)ccc2n1C1CCNCC1,Potency,[2],inactive
same,Potency,[9],inactive
same,outcome,[10],inactive
CCN(CC)C(C)C(=O)c1ccccc1 (centres undefined),Potency,[2],inactive
same,Potency,[9],inactive
same,outcome,[10],inactive
C[C@@H]1C[C@@H]([C@H](O)CC2CC(=O)NC(=O)C2)C(=O)[C@@H](C)C1,Potency,[2],374 nM (active)
same,Potency,[4],262 nM (active)
same,Potency,[9],inactive
same,outcome,[10],inactive
CN1C[C@@H](NS(=O)(=O)N(C)C)C[C@@H]2c3cccc4c3c(cn4C)C[C@H]21,Potency,[2],inactive
same,Potency,[9],inactive
same,outcome,[10],inactive
CN1CCC(N(Cc2ccccc2)c2ccccc2)CC1,Potency,[2],inactive
same,Potency,[9],inactive
same,outcome,[10],inactive
COc1ccc(OC)c(CC(C)N)c1 (centres undefined),Potency,[2],inactive
same,Potency,[9],inactive
same,outcome,[10],inactive
CCO[C@H]1O[C@@H]2OC3(C)CC[C@H]4[C@H](C)CC[C@@H]([C@H]1C)[C@@]24OO3,Potency,[2],inactive
same,Potency,[9],inactive
same,outcome,[10],inactive
ClCc1cccc(Cl)c1,Potency,[2],inactive
same,Potency,[9],inactive
same,outcome,[10],inactive
C[N+](C)(C)CCOC(=O)C(O)(c1ccccc1)c1ccccc1,Potency,[2],inactive
same,Potency,[9],inactive
same,outcome,[10],inactive
COc1cc(CC(C)N)c(OC)cc1Br (centres undefined),Potency,[2],inactive
same,Potency,[9],inactive
same,outcome,[10],inactive
CN(C)C(=S)SSC(=S)N(C)C,Potency,[2],inactive
same,Potency,[9],inactive
same,outcome,[10],inactive
same,Potency,[11],708 nM (active)
same,Potency,[12],891 nM (active)
same,Potency,[13],inactive
same,Potency,[14],891 nM (active)
CN(C)CCc1c[nH]c2ccccc12,outcome,[15],inactive
same,outcome,[16],inactive
same,outcome,[17],inactive
same,Potency,[2],inactive
same,Potency,[9],inactive
same,outcome,[10],inactive
same,outcome,[7],inactive
COc1cc(C[C@@H](C)N)c(OC)cc1C,Potency,[2],inactive
same,Potency,[9],inactive
same,outcome,[10],inactive
Cc1cccc(Cc2cnc[nH]2)c1C,Potency,[2],inactive
same,Potency,[9],inactive
same,outcome,[10],inactive
same,Potency,[11],inactive
same,Potency,[12],inactive
same,Potency,[13],inactive
same,Potency,[14],inactive
OC(c1ccccc1)(c1ccccc1)C1CCNCC1,Potency,[2],inactive
same,Potency,[9],inactive
same,outcome,[10],inactive
C[C@@H]1O[C@@H](O[C@@H]2C=C3CC[C@@H]4[C@H](CC[C@]5(C)[C@@H](c6ccc(=O)oc6)CC[C@]45O)[C@@]3(C)CC2)[C@H](O)[C@H](O)[C@H]1O,Potency,[2],3.3 nM (active)
same,Potency,[4],7.4 nM (active)
same,Potency,[9],inactive
same,outcome,[10],inactive
same,Potency,[11],inactive
same,Potency,[13],inactive
Oc1c(Br)cc(Br)cc1Br,Potency,[2],inactive
same,Potency,[9],inactive
same,outcome,[10],inactive
COc1cc(CC#N)cc(OC)c1OC,Potency,[2],inactive
same,Potency,[9],inactive
same,outcome,[10],inactive
O=C1NCN(c2ccccc2)C12CCN(CCCOc1ccc(F)cc1)CC2,Potency,[2],inactive
same,Potency,[9],inactive
same,outcome,[10],inactive
COC(=O)C1=CCCN(C)C1,outcome,[1],inactive
same,Potency,[2],inactive
same,outcome,[3],inactive
same,Potency,[9],inactive
same,outcome,[10],inactive
same,outcome,[5],inactive
same,outcome,[6],inactive
same,outcome,[7],inactive
same,outcome,[8],inactive
CC(C)[N+](C)(CCC(C(N)=O)(c1ccccc1)c1ccccc1)C(C)C,Potency,[2],inactive
same,Potency,[9],inactive
same,outcome,[10],inactive
same,Potency,[11],inactive
same,Potency,[12],inactive
same,Potency,[13],inactive
same,Potency,[14],inactive
OC(O)C(Cl)(Cl)Cl,Potency,[2],inactive
same,Potency,[9],inactive
same,outcome,[10],inactive
CN(C)C(=O)Oc1cc(OC(=O)N(C)C)cc(C(O)CNC(C)(C)C)c1 (centres undefined),Potency,[2],inactive
same,Potency,[9],inactive
same,outcome,[10],inactive
same,Potency,[11],inactive
same,Potency,[12],inactive
same,Potency,[13],inactive
same,Potency,[14],inactive
CCC1(c2cccc(O)c2)CCCCN(C)C1 (centres undefined),Potency,[2],inactive
same,Potency,[9],inactive
same,outcome,[10],inactive
same,Potency,[11],inactive
same,Potency,[12],inactive
same,Potency,[13],inactive
same,Potency,[14],inactive
COc1ccc(C(=O)N2CCCC2=O)cc1,outcome,[1],inactive
same,Potency,[2],inactive
same,outcome,[3],inactive
same,Potency,[4],inactive
same,Potency,[9],inactive
same,outcome,[10],inactive
same,outcome,[5],inactive
same,outcome,[6],inactive
same,Potency,[11],inactive
same,Potency,[12],inactive
same,Potency,[13],inactive
same,Potency,[14],inactive
same,outcome,[7],inactive
same,outcome,[8],inactive
C1CN2CCC1CC2,Potency,[2],inactive
same,Potency,[9],inactive
same,outcome,[10],inactive
Cc1c(Cl)c(=O)oc2cc(OP(=O)(OCCCl)OCCCl)ccc12,Potency,[2],inactive
same,Potency,[9],inactive
same,outcome,[10],inactive
same,Potency,[11],inactive
same,Potency,[12],inactive
same,Potency,[13],inactive
same,Potency,[14],inactive
CN1[C@@H]2CC[C@H]1CC(OC(=O)c1cc(Cl)cc(Cl)c1)C2 (some centres undefined),Potency,[2],inactive
same,Potency,[9],inactive
same,outcome,[10],inactive
NC(=O)CN1CCCC1=O,outcome,[1],inactive
same,Potency,[2],inactive
same,outcome,[3],inactive
same,Potency,[9],inactive
same,outcome,[10],inactive
same,outcome,[5],inactive
same,outcome,[6],inactive
same,Potency,[12],inactive
same,Potency,[13],inactive
same,Potency,[14],inactive
same,outcome,[8],inactive
Nc1ccccc1C(=O)OCC(O)CO (centres undefined),Potency,[2],inactive
same,Potency,[9],inactive
same,outcome,[10],inactive
same,Potency,[11],inactive
same,Potency,[12],inactive
same,Potency,[13],inactive
same,Potency,[14],inactive
C[C@]12CC[C@H](O)CC1=CC[C@@H]1[C@@H]2CC[C@]2(C)C(=O)CC[C@@H]12,Potency,[2],inactive
same,Potency,[4],inactive
same,Potency,[9],inactive
same,outcome,[10],inactive
same,Potency,[11],inactive
same,Potency,[12],inactive
same,Potency,[13],inactive
same,Potency,[14],inactive
same,outcome,[7],inactive
CCC(OC(C)=O)C(CC(C)NC)(c1ccccc1)c1ccccc1 (centres undefined),Potency,[2],inactive
same,Potency,[9],inactive
same,outcome,[10],inactive
CCCCCCCCC(=O)NCc1ccc(O)c(OC)c1,Potency,[2],inactive
same,Potency,[9],inactive
same,outcome,[10],inactive
same,Potency,[11],inactive
same,Potency,[12],inactive
same,Potency,[13],inactive
same,Potency,[14],inactive
CC(C)=C[C@@H]1[C@@H](C(=O)OCc2coc(Cc3ccccc3)c2)C1(C)C,Potency,[2],inactive
same,Potency,[9],inactive
same,outcome,[10],inactive
C[C@@H]1CC[C@H]2[C@@H](C)C(=O)O[C@@H]3O[C@@]4(C)CC[C@@H]1[C@]32OO4,Potency,[2],inactive
same,Potency,[4],inactive
same,Potency,[9],inactive
same,outcome,[10],inactive
same,outcome,[7],inactive
CCCOC(=O)Cc1ccc(OCC(=O)N(CC)CC)c(OC)c1,Potency,[2],inactive
same,Potency,[9],inactive
same,outcome,[10],inactive
